The values that follow come from PubChem BioAssay (Tox21).

Records with an inconclusive call do not appear. Active and inactive are the calls of the source. The call rests on the fitted dose curve; in most records, active means well fitted cell-killing curve with a large enough effect in the repeat runs; inconclusive means weak or mixed curves, or effect the other way; inactive means flat fitted curve, though single readings scatter.
On the % scale 0 is the no-effect control and ±100 the full control effect; potency means the concentration at half of the fitted maximal effect.

This test in a line: cAMP Responsive Elements (CRE) small molecule agonists, cell-based qHTS assay: qHTS cell viability counter screen (AID 2060914). Further: nearly all actives have a fitted effect of over 50% in size. Particulars: CRE-bla HEK293T viability, CellTiter-Glo luminescence, 5 h; series mostly up to 92.4 µM; activity change, negative = cytotoxicity: at the top concentration. In short, it runs like this:
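Cytotoxicity counter screen multiplexed with the CRE-bla reporter assay in HEK 293T cells: 3 h compound exposure at 37 °C, followed by CellTiter-Glo luminescence measured in the same wells.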
(In qHTS, concentration-response curves come from the screen itself.)
In the case of `CC1(C)C(=O)N(Cl)C(=O)N1Br`, the “activity change, negative = cytotoxicity” value was 6.56% (inactive).

Regarding `CCC1CCCCC1`, the “activity change, negative = cytotoxicity” value is 0.364% (inactive).

`CNCCC(Oc1ccc(C(F)(F)F)cc1)c1ccccc1` (centres undefined): the “activity change, negative = cytotoxicity” value is -5.52% [at 42.5 µM] (inactive).

Take `c1ccc(C[P+](c2ccccc2)(c2ccccc2)c2ccccc2)cc1`: the “activity change, negative = cytotoxicity” value was 1.69% (inactive).

On to `CN[C@@H]1[C@H](O)[C@H](NC)[C@H]2O[C@@]3(O)C(=O)C[C@@H](C)O[C@H]3O[C@@H]2[C@H]1O`, for which the “activity change, negative = cytotoxicity” value was -8.13% [at 42.5 µM] (inactive).

As for `CC(C)OCCO`, the “activity change, negative = cytotoxicity” value was 0.35% (inactive).

As for `CC(C)=NNC(N)=S`, the “activity change, negative = cytotoxicity” value is -2.28% (inactive).

Take `CCOC(=O)c1ccccc1O`: the “activity change, negative = cytotoxicity” value was -3.67% [at 42.5 µM] (inactive).

For the compound `OCCCCCCCCCCCCBr`, the “activity change, negative = cytotoxicity” value is -0.726% (inactive).

With `NC(CO)(CO)CO`, the Potency result is “inactive”.

Consider `C=CCCCCCCCCCCC`, for which the activity change, negative = cytotoxicity was -4.53% [at 8.39 µM] (inactive).

With `O=C1NC(=O)[C@@]2(CCOc3ccc(F)cc32)N1`, the “activity change, negative = cytotoxicity” value is -22.9% [at 42.5 µM] (inactive).

For the compound `COc1ccc(NC(C)=O)cc1`, the “activity change, negative = cytotoxicity” value was -5.93% (inactive).

Regarding `Clc1cccnc1`, the “activity change, negative = cytotoxicity” value was 2.98% (inactive).

Take `O=CC=C(c1ccccc1)c1ccccc1`: the “activity change, negative = cytotoxicity” value was 4.21% (inactive).

`O=S(=O)(O)c1ccc2c(N=Nc3ccc(S(=O)(=O)O)c4ccccc34)c(O)c(S(=O)(=O)O)cc2c1`: the activity change, negative = cytotoxicity is 0.372% [at 8.39 µM] (inactive).

As to `COc1cc(C(=O)NC2CCN(C)CC2)ccc1Nc1ncc2c(n1)N(C1CCCC1)CC(F)(F)C(=O)N2C`, the “activity change, negative = cytotoxicity” value was -6.3% (inactive).

For the compound `CCCC(=O)OCC(COC(=O)CCC)OC(=O)CCC`, the “activity change, negative = cytotoxicity” value was -3.26% (inactive).

As for `Clc1ccc2c(Cl)ccnc2c1`, the “activity change, negative = cytotoxicity” value is 8.53% (inactive).

Turning to `Cc1c(C2(c3cc(Br)c(O)c(Br)c3C)OS(=O)(=O)c3ccccc32)cc(Br)c(O)c1Br`, the Potency is 52.9 µM (active).

For the compound `O=c1[nH]nc(-c2ccc([N+](=O)[O-])o2)o1`, the “activity change, negative = cytotoxicity” value was 1.54% (inactive).

On to `C=CC(=O)OCCC#N`, for which the “activity change, negative = cytotoxicity” value is 0.538% (inactive).

On to `CC1(C)COCN1`, for which the “activity change, negative = cytotoxicity” value was 7.97% (inactive).

On to `CN1CCN(CCCN2c3ccccc3Sc3ccc(C(F)(F)F)cc32)CC1`, for which the “activity change, negative = cytotoxicity” value was -21.5% [at 42.5 µM] (inactive).

`COCCOC[C@H](CC1(C(=O)NC2CCC(C(=O)O)CC2)CCCC1)C(=O)Oc1ccc2c(c1)CCC2` (some centres undefined): the “activity change, negative = cytotoxicity” value was 4.24% (inactive).

As to `Cc1c(NC(=O)c2cccnc2)c(=O)n(-c2ccccc2)n1C`, the “activity change, negative = cytotoxicity” value is 6.95% [at 42.5 µM] (inactive).

Regarding `CC1=CCC(C(C)(C)O)CC1` (centres undefined), the Potency entry is “inactive”.

Take `Cc1nn(C)c(Oc2ccccc2)c1/C=N/OCc1ccc(C(=O)OC(C)(C)C)cc1`: the “activity change, negative = cytotoxicity” value was -15.9% (inactive).

In the case of `CO/N=C(/C(=O)N[C@@H]1C(=O)N2C(C(=O)O)=C(COC(N)=O)CS[C@H]12)c1ccco1`, the “activity change, negative = cytotoxicity” value was -4.6% (inactive).

Regarding `CCN1CCOCC1`, the “activity change, negative = cytotoxicity” value was -0.898% (inactive).

`CCCCOc1ccc(N)cc1`: the “activity change, negative = cytotoxicity” value was -14.7% (inactive).

With `O=C(O)c1cccc(-c2noc(-c3ccccc3F)n2)c1`, the Potency was 21.1 µM (active).

As to `CC(Oc1c(Cl)cccc1Cl)C1=NCCN1` (centres undefined), the “activity change, negative = cytotoxicity” value was -8.77% [at 42.5 µM] (inactive).

`CC(C)NCCCC1(C(N)=O)c2ccccc2-c2ccccc21`: the “activity change, negative = cytotoxicity” value was 11.1% [at 42.5 µM] (inactive).

As for `CCCOc1ccc(S(=O)(=O)N2CCN(CC)CC2)cc1-c1nc2c(CC)n(Cc3ccccn3)nc2c(=O)[nH]1`, the “activity change, negative = cytotoxicity” value is 16.9% (inactive).

Regarding `Cc1ccc(N(CCO)CCO)cc1`, the “activity change, negative = cytotoxicity” value is 6.48% (inactive).

Regarding `O=[N+]([O-])c1cncn1CCN1CCOCC1`, the “activity change, negative = cytotoxicity” value was -5.91% [at 42.5 µM] (inactive).

Turning to `CC[C@H](NC(C)C)[C@H](O)c1ccc(O)c2[nH]c(=O)ccc12`, the “activity change, negative = cytotoxicity” value was -21.1% [at 42.5 µM] (inactive).

Turning to `c1ccc(C(O[C@@H]2CCCN(CCc3ccc4c(c3)OCO4)C2)c2ccccc2)cc1`, the “activity change, negative = cytotoxicity” value was -17% (inactive).
